Screening data as filed in PubChem BioAssay.
Most compounds without a hit are left out; they make up all but 2.8% or so of the library.
D3 ag: activates the human D3 dopamine receptor; max activation, %; D3R DiscoveRx beta-arrestin cells, luminescence, 90 min; AID 652048; 410,000 tested, 0.58% active; in the data active = max activation above about 30%
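Cells at 1500/well, incubated overnight, then treated with pinned compounds (dopamine as control) for 90 min at 37 degrees C. DiscoveRx reagent added for 30 - 60 minutes at room temperature; luminescence read.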
DRD3 antagonist: antagonists of human D3 dopamine receptor | max response, negative = inhibition, % | D3R cells, DiscoveRx beta-arrestin luminescence, antagonist mode; active compounds read low | 360,000 tested, 2.5% active | P35462 | AID 652054; in the data active = max response below about -50%; inconclusive = no clear call, values can overlap the other calls
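Cells plated overnight at 1500 cells/well, then exposed to library compounds with dopamine controls for 90 minutes at 37 degrees C. DiscoveRx reagent added for 30–60 minutes at room temperature; luminescence read, quantitative HTS format.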
CBFb RUNX1 block: blocks binding between human CBF-beta and RUNX1; Q01196+Q13951; Potency, µM (highest dose often 59.8 µM), usual class: inhibitors; AlphaScreen CBFb-His/RUNX1-biotin binding, biochemical; 230,000 tested, under 10 active; AID 1477
Target sequence (Q01196 whole entry, looked up): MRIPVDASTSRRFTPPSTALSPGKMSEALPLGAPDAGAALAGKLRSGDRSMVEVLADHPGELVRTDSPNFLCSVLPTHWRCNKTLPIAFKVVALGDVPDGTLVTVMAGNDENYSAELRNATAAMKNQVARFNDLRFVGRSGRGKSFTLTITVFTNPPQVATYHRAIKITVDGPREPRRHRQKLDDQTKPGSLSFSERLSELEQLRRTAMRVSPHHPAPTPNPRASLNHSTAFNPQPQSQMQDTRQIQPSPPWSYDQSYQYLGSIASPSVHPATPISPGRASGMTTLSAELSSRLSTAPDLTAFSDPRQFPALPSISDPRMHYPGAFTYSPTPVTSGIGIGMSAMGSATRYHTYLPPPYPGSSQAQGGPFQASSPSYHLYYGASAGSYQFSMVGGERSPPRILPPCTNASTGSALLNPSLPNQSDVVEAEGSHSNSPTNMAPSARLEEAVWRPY
Target sequence (Q13951 whole entry, looked up): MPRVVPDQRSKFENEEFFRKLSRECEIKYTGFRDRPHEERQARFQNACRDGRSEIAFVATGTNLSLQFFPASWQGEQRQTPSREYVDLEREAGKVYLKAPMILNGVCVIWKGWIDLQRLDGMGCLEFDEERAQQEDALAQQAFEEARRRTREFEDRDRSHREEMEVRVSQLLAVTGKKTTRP
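Proteins preincubated together for 20 min at RT before compound addition; 15 min later, nickel and streptavidin beads were added and left 90 min prior to AlphaScreen measurement.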
Integrin act MD: activates integrin-mediated alleviation for muscular dystrophy. alpha7betagal myoblasts, beta-gal FDG fluorescence, 48 h. Potency, µM (series often up to 38.3 µM), actives largely listed as activators. 350,000 tested, 0.064% active; note: nearly all actives have a fitted effect of over 60% in size
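Alpha7betagal+/- myoblasts (passage 13) were plated 16-24 hr, then exposed to compounds (1:260 dilution of DMSO stock) for 48 hours at 37C. After MPER lysis, β-galactosidase reporter activity was read as FDG fluorescence (ex 480/em 540) after 30 minutes.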
PTHR1 ag: PTHR1 (human) receptor agonism; Q03431; HEK293 GP2 PTHR1 cells, GloSensor cAMP luminescence, 1 h; Potency, µM (highest dose often 115 µM), usual class: activators; 410,000 tested, 0.075% active; AID 743266; note: nearly all actives have a fitted effect of over 55% in size
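HEK-293-derived GP2 cells expressing PTHR1 and a GloSensor cAMP reporter, 3,000/well, plated overnight, given luciferin plus IBMX (each 0.5 mM as added) for 1 h at 37 °C, then compound for 1 h at 37 °C. Luminescence was read after 15 min at room temperature.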
MBNL1-CUG inh: MBNL1-poly(CUG) RNA binding inhibition | 280,000 tested, 0.036% active | Q9NR56 | Potency, µM (titrated, usually from 57.5 µM), hits mostly inhibitors | TR-FRET MBNL1-His/biotin-(CUG)12 binding, 665/545 ratio; active = well fitted inhibition curve with a large enough effect in the signal ratio, with a control signal flat, not every such curve was filed as active; inconclusive = small, poorly fitted or top-dose-only effect, or effect the other way, or a change in a side signal; inactive = no such curve, though single readings can be large or run the other way; the % refers to the signal ratio
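His-tagged MBNL1 binding to biotinylated (CUG)12 RNA was measured by TR-FRET using terbium anti-His antibody (0.055 ng/ul final) and streptavidin-XL665 (5 nM final). Compounds were titrated 92 nM to 58 uM; 60 min at room temperature.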
MBNL1-CUG FRET: blocks human MBNL1 binding to CUG repeat RNA, TR-FRET validation; TR-FRET MBNL1-His / biotin-(CUG)12 binding, 60 min; shares compounds with MBNL1-CUG inh; Potency, µM (top dose mostly 57.6 µM), usual class: inhibitors; 140 tested, 50% active
MBNL1-CUG Alpha: MBNL1-CUG RNA binding inhibition, AlphaScreen validation. AID 493205. Potency, µM (titrated, usually from 57.7 µM), most hits filed as inhibitors. AlphaScreen MBNL1-His / biotin-(CUG)12 binding. shares compounds with MBNL1-CUG inh. 140 tested, 30% active
Menin-MLL HTRF: MBNL1-CUG RNA binding inhibitor counterscreen activity; 120 tested, 20% active; Potency, µM (titrated, usually from 57.6 µM), hits mostly inhibitors; shares compounds with MBNL1-CUG inh; His-Menin/biotin-MLL peptide TR-FRET counterscreen
A number is an active result; . = inactive; ? = inconclusive; / = no result given. Unless noted, calls come from the whole dose curve; as a rule, active = well fitted curve in the direction sought with a large enough effect; inconclusive = small, poorly fitted or top-dose-only effect, or another doubt; inactive = no such curve, though single readings can be large; an effect the other way counts as inactive or inconclusive.

SMILES	D3 ag	DRD3 antagonist	CBFb RUNX1 block	Integrin act MD	PTHR1 ag	MBNL1-CUG inh	others
COc1cc2[nH]c(=O)c(C(=O)NCCCN3CCCCC3)c(O)c2cc1OC	.	-57	.	.	.	.
COc1ccccc1CNCCCCCCNCCCCCCCCNCCCCCCNCc1ccccc1OC	/	/	.	/	/	/
CCCC(c1nnnn1Cc1cccs1)N1CCN(C)CC1 (stereo not drawn)	.	.	.	.	.	.
O=C(NCc1ccccc1)c1ccc(CNS(=O)(=O)c2ccc(Br)cc2)cc1	.	/	/	/	.	/
COc1ccc(CNC(=O)c2ccc(-n3cncn3)c3ccoc23)cc1OC	.	.	/	/	.	/
O=C(NCCCN1CCCCCC1)c1ccc(CS(=O)(=O)Cc2ccccc2F)o1	.	.	?	.	.	40µM	MBNL1-CUG FRET=?;MBNL1-CUG Alpha=.;Menin-MLL HTRF=.
CN1CCN(C(c2ccc(F)cc2)c2sc3nc(-c4ccco4)nn3c2O)CC1 (stereo not drawn)	.	/	/	/	.	/
COC(=O)[C@@]1(Cc2ccccc2)[C@H]2C(=O)N(Cc3ccccc3)C(=O)[C@H]2[C@H]2CN=C(SCc3ccc(Cl)cc3)N21	.	.	/	.	.	/
CNC(=O)NC(=S)NC(=O)c1ccc(OC)cc1	.	-72	.	.	.	.
Cc1ccc2[nH]cc(CCNC(=O)C3CCCO3)c2c1 (stereo not drawn)	.	.	/	.	.	.
COc1cc(C(=O)Nc2ccc3nc(N4CCN(C)CC4)cc(C)c3c2)cc(OC)c1OC	.	.	/	.	.	22µM	MBNL1-CUG FRET=10µM;MBNL1-CUG Alpha=.;Menin-MLL HTRF=29µM
O=C(CC1S/C(=N/N=C/c2ccco2)NC1=O)Nc1cccc(Cl)c1Cl (stereo not drawn)	.	-61	.	.	.	.
CCCNC(=O)Nc1cc(OC)c(OC)cc1Cc1nccc2cc(OC)c(OC)cc12	.	.	/	.	.	25µM	MBNL1-CUG FRET=13µM;MBNL1-CUG Alpha=.;Menin-MLL HTRF=?
CCc1nnc(NC(=O)c2nc(S(C)(=O)=O)ncc2Cl)s1	.	/	/	/	.	/
CCN1CCN(C(=S)c2ccc(Cl)cc2)CC1	.	-68.6	.	.	.	.
Cc1ccc(CN2CCN(/N=C/c3ccc(C(=O)O)cc3)CC2)cc1	.	.	.	.	.	.
O=C(O)CCCCCCCC(=O)O	.	.	.	/	.	20µM	MBNL1-CUG FRET=?;MBNL1-CUG Alpha=?;Menin-MLL HTRF=.
COc1ccc(/C=N/Nc2nccnc2Cl)cc1	.	.	.	.	.	?	MBNL1-CUG FRET=?;MBNL1-CUG Alpha=.;Menin-MLL HTRF=.
c1c(C2CCCCC2)n[nH]c1CN1CCCCC1	.	-72.9	.	.	.	.
Cn1cccc1/C=N\NC(=O)C1COc2ccc(C(C)(C)C)cc2O1 (stereo not drawn)	.	.	/	?	.	.
CCOC(=O)Cn1c(-c2cccnc2)nc(-c2ccccc2)c1-c1ccccc1	.	.	/	.	.	.
Cc1ccc(NC(=S)NC2CCN(Cc3ccccc3)CC2)c(C)c1	.	?	.	.	.	.
CCN1CCc2nc(SCC(=O)Nc3ccc(OC)cc3)c(C#N)cc2C1	.	-70	?	.	.	.
Cc1nc(Nc2ccc(Cl)cc2)c2nnn(Cc3ccccc3)c2n1	.	.	.	.	.	.
Cc1ccc(S(=O)(=O)c2nc(Nc3ccccc3)sc2Cl)cc1	.	.	.	.	.	.
SMILES	D3 ag	DRD3 antagonist	CBFb RUNX1 block	Integrin act MD	PTHR1 ag	MBNL1-CUG inh	others
CN1CCc2cc(NC(=O)Nc3cccnc3)ccc21	/	/	.	/	/	/	MBNL1-CUG FRET=?;MBNL1-CUG Alpha=.
CC1CN(CCCSc2ccc(Cl)cc2)CC(C)O1 (stereo not drawn)	.	-71	.	.	.	.
COc1ccccc1NC(=O)Nc1ccnn1C1CCCCC1	.	.	.	.	.	.	MBNL1-CUG FRET=.;MBNL1-CUG Alpha=.;Menin-MLL HTRF=.
CC(=O)c1ccc(NC(=O)Nc2cccnc2)cc1	.	.	/	.	.	28µM	MBNL1-CUG FRET=21µM;MBNL1-CUG Alpha=.;Menin-MLL HTRF=29µM
C/C1=C2N=C(/C=C3N=C(/C(C)=C4\[N-][C@@](C)([C@@H]5N=C1[C@](C)(CCC(=O)NCC(C)OP(=O)(O)O[C@H]1[C@@H](O)[C@@H](n6cnc7cc(C)c(C)cc76)O[C@@H]1CO)[C@H]5CC(N)=O)[C@@](C)(CC(N)=O)[C@@H]4CCC(N)=O)[C@@](C)(CC(N)=O)[C@@H]\3CCC(N)=O)C(C)(C)[C@@H]/2CCC(N)=O.CC(=O)O.[Co] (stereo partly drawn)	.	/	/	/	/	/	Menin-MLL HTRF=.
O=C(NCc1nnnn1-c1ccc(F)c(F)c1)c1cc2ccccc2o1	.	.	/	.	.	/
CCO/C=C1/C(=O)N(Cc2ccccc2)C(=O)c2ccccc21	.	.	.	?	.	16µM	MBNL1-CUG FRET=.;MBNL1-CUG Alpha=52µM;Menin-MLL HTRF=.
COc1ccc(CN2CCN(c3cccc(C)c3C)CC2)cc1OC	.	.	.	.	.	25µM	MBNL1-CUG FRET=16µM;MBNL1-CUG Alpha=.;Menin-MLL HTRF=?
COc1ccccc1NS(=O)(=O)c1cccc(-n2c(O)c(C=Nc3ccccc3C(=O)O)c3ccccc3c2=O)c1	62	.	?	.	.	?
CC(=O)c1ccccc1OCCCCN1CCCCC1	.	-77	/	.	.	.
c1ccc(-c2n[nH]c(-c3ccccc3)c2-c2nc3ccccc3[nH]2)cc1	.	-56	.	.	.	.
Oc1ccc(/C=N/Nc2nccnc2Cl)c(O)c1	.	.	.	.	.	?	MBNL1-CUG FRET=?;MBNL1-CUG Alpha=6.5µM;Menin-MLL HTRF=.
CCCCN1C(=O)NC2NC(=O)NC21 (stereo not drawn)	.	.	.	.	.	5.6µM	MBNL1-CUG FRET=3.3µM;MBNL1-CUG Alpha=1.2µM;Menin-MLL HTRF=?
Cc1ccc(N2CCn3c2nc2c3c(=O)n(CCCc3ccccc3)c(=O)n2C)cc1C	.	/	/	/	.	/
O=C(CSc1n[nH]c(-c2ccncc2)n1)NC1CCS(=O)(=O)C1 (stereo not drawn)	.	.	.	.	.	7.9µM	MBNL1-CUG FRET=10µM;MBNL1-CUG Alpha=.;Menin-MLL HTRF=?
O=C1N/C(=N/N=C/c2ccc(F)cc2)SC1c1ccccc1 (stereo not drawn)	.	.	.	.	.	.
COCCCn1c(C(=O)NCCN2CCOCC2)cc2c(=O)n3cccc(C)c3nc21	.	-54	/	.	.	.
Cc1ccccc1NC(=O)c1ccc(CN2CCc3ccccc3C2)cc1	.	-76	.	.	.	.
COCCC(=O)N1CCCC(C(=O)c2ccccc2SC)C1 (stereo not drawn)	.	-59	/	.	.	/
COc1ccc(C(c2c(C)[nH]n(-c3ccccc3)c2=O)c2c(C)[nH]n(-c3ccccc3)c2=O)cc1OC	.	.	.	.	.	40µM	MBNL1-CUG FRET=?;MBNL1-CUG Alpha=?;Menin-MLL HTRF=.
